Laboratory results from PubChem BioAssay (NCI).
Compounds without any hit were thinned out: in the full panel of roughly 83,000, 20% have a hit.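 Percent growth is the endpoint: 0 to 100 indicates growth inhibition (40 means 60% inhibition), 0 means no net growth, and negative values indicate cell death.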 Activity calls are given as the source filed them. Rule for the calls: active = growth percent below 10; inactive = the rest.

System: DU-145 prostate
Test: NCI-60 one-dose screen, 48 h (100 = growth as untreated, 0 = no growth, -100 = all killed)
Conditions: 10 µM unless noted

SMILES	growth
COC(=O)c1cc(=O)nc(N/N=C/c2ccc(C)cc2)s1	114% (inactive)
COc1cc(C(=O)/C=C/c2cc(-c3ccc4c(c3)OCO4)n[nH]2)cc(OC)c1OC	0.359% (active)
O=C(/C=C\c1ccc2c(c1)OCO2)/C=C/c1ccc2c(c1)OCO2	90.7% (inactive)
COc1cc(-c2cc(-c3nc4cc(Cl)c(Cl)cc4[nH]3)[nH]n2)cc(OC)c1OC	92.5% (inactive)
COC1=C(Br)C(=O)C(OC)=C(Br)C1=O	109% (inactive)
COc1ccc2c(c1)C/C(=C\c1cc(-c3ccc4c(c3)OCO4)n[nH]1)C2=O	112% (inactive)
CC(C)(C)c1ccc(OP(=S)(N/N=C/c2ccccc2O)Oc2ccc(C(C)(C)C)cc2)cc1	92% (inactive)
OCC12CCCC(CO)(COC1)C2O (stereo unspecified)	127% (inactive)
COc1ccc(-c2cc(/C=C/C(=O)c3ccc(N)cc3)[nH]n2)cc1	11.9% (inactive)
O=c1c(CNc2ccc(S(=O)(=O)Nc3ncccn3)cc2)coc2ccccc12	108% (inactive)
NC(Cc1ccc(O)cc1)C(=O)N/N=C/c1ccccc1O (stereo unspecified)	105% (inactive)
COc1ccc2c(c1)C/C(=C\c1cc(-c3cc(OC)c(OC)c(OC)c3)n[nH]1)C2=O	113% (inactive)
O=c1c(CNc2ccc(S(=O)(=O)Nc3nccs3)cc2)coc2ccccc12	110% (inactive)
Nc1c(C(=O)Nc2cccc(Cl)c2)sc2ncc(Cl)cc12	56.7% (inactive)
CCN(CC)CCCCCNc1cc(OC(=O)c2ccccc2)cc2cccnc12	111% (inactive)
Fc1ccc2nc(-c3cc(-c4ccc5c(c4)OCO5)n[nH]3)[nH]c2c1	78.3% (inactive)
C#Cc1cc2c(N)c(C(=O)c3cc(OC)c(OC)c(OC)c3)[nH]c2cc1OC	19% (inactive)
Cc1cc(Cl)c2c(N(C)C)cccc2n1	106% (inactive)
COc1ccc(/C=C2\N=C(c3ccccc3)N(c3cc(OC)c(OC)cc3C(=O)N3N=C(C)CC3=O)C2=O)cc1	95.2% (inactive)
COc1ccc2nc(-c3c(-c4ccccc4)nc4ncccn34)[nH]c2c1	115% (inactive)
O=C1C=C(C(O)c2ccc(O)cc2)C(=O)c2ccccc21 (stereo unspecified)	107% (inactive)
Cc1ccc(-c2nc3ccc(Cl)cc3c(=O)n2N2C(=O)CSC2c2ccccc2Cl)cc1 (stereo unspecified)	73.1% (inactive)
NS(=O)(=O)c1ccc(CCNC(=O)/C=C/c2ccc(Cl)cc2)cc1	99.5% (inactive)

System: K-562 leukemia
Test: as above
Conditions: 10 µM unless noted

SMILES	growth
O=C1C=Cc2ncccc2C1=O	0.688% (active)
COc1cc2c(cc1OC)C(=O)/C(=C/c1cc(-c3ccc4c(c3)OCO4)n[nH]1)C2	-41.5% (active)
CCN(CC)CCCCCCNc1ccnc2cc(Cl)ccc12	30.1% (inactive)
COC(c1ccccc1)(c1ccccc1)c1ccccc1	109% (inactive)
CC(CNc1nc(Nc2ccc(Cl)c(Cl)c2)nc(C(Cl)(Cl)Cl)n1)N(C)C (stereo unspecified)	-54% (active)
COc1cccc2c1C(=O)c1c(O)c3c(c(O)c1C2=O)C[C@@](O)(C(=O)CO)C[C@@H]3OC1C[C@H](N)[C@H](O)[C@H](C)O1 (stereo partly specified)	-2.21% (active)
NC(=O)[C@@H]1CC2CCC1C2 (stereo partly specified)	45.5% (inactive)
COc1cc2[nH]c(C(=O)c3cc(OC)c(OC)c(OC)c3)c(N)c2cc1C#CCO	7.65% (active)
CN(C)c1ccc(N=C2C=CC(=O)C=C2)cc1	64.2% (inactive)
COc1ccc(C(=O)c2cc(OC)c(OC)c(OC)c2)cc1/C=C/C(=O)c1cc(OC)c(OC)c(OC)c1	99.8% (inactive)
Nc1c(C(=O)Nc2cccc(Br)c2)sc2nc3c(cc12)C(=O)CCC3	13.7% (inactive)
O=C1NC(=Nc2ccc(S(=O)(=O)Nc3nccs3)cc2)S/C1=C\c1coc2ccccc2c1=O	93.8% (inactive)
COc1ccc(C(=O)/C=C/c2cc(-c3cc(OC)c(OC)c(OC)c3)n[nH]2)cc1OC	3.36% (active)
COc1cc2[nH]c(C(=O)c3cc(OC)c(OC)c(OC)c3)c(N)c2cc1C#CC1CC1	30.2% (inactive)
O=C(NC1=CC(=O)c2ccccc2C1=O)c1ccccc1	-0.828% (active)
COC(=O)c1cc(=O)nc(N/N=C/c2ccc(C)cc2)s1	96.1% (inactive)
COc1cc(C(=O)/C=C/c2cc(-c3ccc4c(c3)OCO4)n[nH]2)cc(OC)c1OC	-17% (active)
O=C(/C=C\c1ccc2c(c1)OCO2)/C=C/c1ccc2c(c1)OCO2	4.27% (active)
COc1cc(-c2cc(-c3nc4cc(Cl)c(Cl)cc4[nH]3)[nH]n2)cc(OC)c1OC	17.5% (inactive)

SMILES	growth
COC1=C(Br)C(=O)C(OC)=C(Br)C1=O	31.7% (inactive)
COc1ccc2c(c1)C/C(=C\c1cc(-c3ccc4c(c3)OCO4)n[nH]1)C2=O	60.1% (inactive)
CC(C)(C)c1ccc(OP(=S)(N/N=C/c2ccccc2O)Oc2ccc(C(C)(C)C)cc2)cc1	59% (inactive)
OCC12CCCC(CO)(COC1)C2O (stereo unspecified)	120% (inactive)
COc1ccc(-c2cc(/C=C/C(=O)c3ccc(N)cc3)[nH]n2)cc1	-2.07% (active)
O=c1c(CNc2ccc(S(=O)(=O)Nc3ncccn3)cc2)coc2ccccc12	100% (inactive)
NC(Cc1ccc(O)cc1)C(=O)N/N=C/c1ccccc1O (stereo unspecified)	105% (inactive)
COc1ccc2c(c1)C/C(=C\c1cc(-c3cc(OC)c(OC)c(OC)c3)n[nH]1)C2=O	53.7% (inactive)
O=c1c(CNc2ccc(S(=O)(=O)Nc3nccs3)cc2)coc2ccccc12	92.2% (inactive)
Nc1c(C(=O)Nc2cccc(Cl)c2)sc2ncc(Cl)cc12	80.6% (inactive)
CCN(CC)CCCCCNc1cc(OC(=O)c2ccccc2)cc2cccnc12	23.8% (inactive)
Fc1ccc2nc(-c3cc(-c4ccc5c(c4)OCO5)n[nH]3)[nH]c2c1	15.5% (inactive)
C#Cc1cc2c(N)c(C(=O)c3cc(OC)c(OC)c(OC)c3)[nH]c2cc1OC	13.4% (inactive)
Cc1cc(Cl)c2c(N(C)C)cccc2n1	59.5% (inactive)
COc1ccc(/C=C2\N=C(c3ccccc3)N(c3cc(OC)c(OC)cc3C(=O)N3N=C(C)CC3=O)C2=O)cc1	81.5% (inactive)
COc1ccc2nc(-c3c(-c4ccccc4)nc4ncccn34)[nH]c2c1	101% (inactive)
O=C1C=C(C(O)c2ccc(O)cc2)C(=O)c2ccccc21 (stereo unspecified)	97.2% (inactive)
Cc1ccc(-c2nc3ccc(Cl)cc3c(=O)n2N2C(=O)CSC2c2ccccc2Cl)cc1 (stereo unspecified)	93.4% (inactive)
NS(=O)(=O)c1ccc(CCNC(=O)/C=C/c2ccc(Cl)cc2)cc1	90.4% (inactive)
